Inconclusive results are not listed. Active and inactive are the calls of the source. How the source made its calls, unless noted: active means hit-call score of the fitted dose curve at least 0.9, where 1 is the maximum; inconclusive means response in the unintended direction; inactive means score below 0.9.

Test [1] relates to Thyroperoxidase (TPO), gene 54314. The experiment in a line: CCTE_Simmons_AUR_rTPO: CCTE's Amplex UltraRed Assay for Thyroperoxidase (TPO) Inhibition, Simmons Lab (AID 2283662). Summed up:
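Rat thyroid microsomes (5 ug protein) were incubated with test compound (8 concentrations, 5 nM–87.5 uM final, 0.5% DMSO), 25 uM Amplex UltraRed and 300 uM H2O2 in 200 mM phosphate buffer for 30 min at 37C in the dark; fluorescence read at 544/590 nm.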

The nature of test [2]: CCTE_Simmons_CellTiterGLO_HEK293T: Viability Assessment in CCTE's Assays for Thyroperoxidase (TPO) Inhibition, Simmons Lab (AID 2283665). Summed up: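 ATP depletion measured in HEK293T cells after 24 h dosing (8 concentrations, 5 nM–87.5 uM final; DMSO 0.5%) using CellTiter-Glo luminescence; curves fit for loss of signal against DMSO baseline.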
Test [3] concerns the target Luciferin 4-monooxygenase (Photinus pyralis) (UniProt P08659). Kind of test: CCTE_Simmons_QuantiLum_inhib_2: CCTE's Firefly Luciferase Inhibition Assay, Simmons Lab (AID 2283767).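 Further: potency for inhibitors that lower luciferase luminescence relative to DMSO.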 Summed up: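 Eight-point titrations of each chemical, 5 nM–87.5 uM final in 0.5% DMSO, were run in three biological replicates against recombinant luciferase for 30 min at 37C. Bioluminescence signal loss, read on reagent injection, gave the inhibition endpoint.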

Test [4] in a line: CCTE_Harrill_HTTr_Viability_MCF7: CCTE's 6-hour Cell Viability Assessment for the High-Throughput Transcriptomics (HTTr) Platform, in MCF-7 cells cultured in DMEM + 10% fetal bovine serum, Harrill Lab (AID 2284010; active means hit-call score of the fitted dose curve at least 0.9, where 1 is the maximum; inactive means score below 0.9). Summed up:
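Eight-point concentration series, six-hour exposure. Propidium iodide exclusion imaged to assess membrane integrity as a cytotoxicity readout; bidirectional fitting was done with DMSO as negative control and activity baseline.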

Test [5] is described as follows: CCTE_Harrill_HTTr_Apoptosis_MCF7: CCTE's 6-hour Apoptosis Assessment for the High-Throughput Transcriptomics (HTTr) Platform, in MCF-7 cells cultured in DMEM + 10% fetal bovine serum, Harrill Lab (AID 2284011; active means hit-call score of the fitted dose curve at least 0.9, where 1 is the maximum; inactive means score below 0.9). Summed up: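 MCF-7 cells in DMEM + 10% FBS exposed 6 h to chemicals over an eight-point dilution series. Caspase-3/7 activation imaged by high-content CellEvent Green staining; fitted bidirectionally versus DMSO.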

Test [6] in a line: ATG_M_32_XSP2: Attagene TRANS-FACTORIAL Multi-Species (XSP2) HepG2 Assay for M19 Transcription Factor (Internal Marker) (AID 2283826). The essentials:
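HepG2 cells transiently transfected with GAL4-UAS reporter units; XSP2 panel included 3 nM 6-alpha-fluorotestosterone and 1.5 nM norgestrel for androgen receptor stimulation. Reporter mRNA read 24 h post-dosing by RT-PCR/capillary electrophoresis; fitted upward versus DMSO.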

Test [7] concerns the target Cellular tumor antigen p53 (Homo sapiens) (UniProt P04637). The experiment in a line: TOX21_p53_BLA_p4_ratio: Tox21 HCT-116 p53 Agonism Beta-lactamase Assay, Ratio, Phase 4 (AID 2283601). Summed up: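 HCT116 cells carrying an inducible beta-lactamase reporter were plated at 4000 cells/well, rested 5 h, then exposed to compounds in DMSO (217-fold dilution) for 16 h at 37C. CCF4-AM substrate was loaded 2 h at room temperature; 460/530 nm emission ratio scored gain-of-signal versus DMSO.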

Test [8] has the same target. Kind of test: TOX21_p53_BLA_p5_ratio: Tox21 HCT-116 p53 Agonism Beta-lactamase Assay, Ratio, Phase 5 (AID 2283599). Summed up:
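HCT-116 cells carrying a p53-inducible beta-lactamase reporter were seeded at 4000 cells/well and dosed after 5 h with compound in DMSO (217-fold dilution). After 16 h at 37C, CCF4-AM substrate was added for 2 h, and the 460/530 nm emission ratio was scored as gain-of-signal versus DMSO.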

Test [9] is described as follows: TOX21_p53_BLA_p5_viability: Viability Assessment in the Tox21 HCT-116 p53 Agonism Beta-lactamase Assay, Phase 5 (AID 2283600). Summed up: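 Decreased CellTiter-Glo luminescence denotes lost viability. Exposure: 16 h at 37C, 5% CO2, with compounds from DMSO stocks diluted 217-fold in wells of 4000 cells.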
The target of test [10] is PGR (gene 5241) (UniProt P06401). Kind of test: TOX21_PR_BLA_Followup_Agonist_ratio: Tox21 HEK293 Progesterone Receptor (PR) Agonism Beta-lactamase Follow-Up Assay, Ratio (AID 2283933). The essentials: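 Ratio-based beta-lactamase reporter signal after 16 hr compound treatment of PR-UAS-bla HEK293T cells at 37C. Substrate loading lasted 2 hr at room temperature.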
Chain of PGR (gene 5241) (P06401 whole entry, looked up): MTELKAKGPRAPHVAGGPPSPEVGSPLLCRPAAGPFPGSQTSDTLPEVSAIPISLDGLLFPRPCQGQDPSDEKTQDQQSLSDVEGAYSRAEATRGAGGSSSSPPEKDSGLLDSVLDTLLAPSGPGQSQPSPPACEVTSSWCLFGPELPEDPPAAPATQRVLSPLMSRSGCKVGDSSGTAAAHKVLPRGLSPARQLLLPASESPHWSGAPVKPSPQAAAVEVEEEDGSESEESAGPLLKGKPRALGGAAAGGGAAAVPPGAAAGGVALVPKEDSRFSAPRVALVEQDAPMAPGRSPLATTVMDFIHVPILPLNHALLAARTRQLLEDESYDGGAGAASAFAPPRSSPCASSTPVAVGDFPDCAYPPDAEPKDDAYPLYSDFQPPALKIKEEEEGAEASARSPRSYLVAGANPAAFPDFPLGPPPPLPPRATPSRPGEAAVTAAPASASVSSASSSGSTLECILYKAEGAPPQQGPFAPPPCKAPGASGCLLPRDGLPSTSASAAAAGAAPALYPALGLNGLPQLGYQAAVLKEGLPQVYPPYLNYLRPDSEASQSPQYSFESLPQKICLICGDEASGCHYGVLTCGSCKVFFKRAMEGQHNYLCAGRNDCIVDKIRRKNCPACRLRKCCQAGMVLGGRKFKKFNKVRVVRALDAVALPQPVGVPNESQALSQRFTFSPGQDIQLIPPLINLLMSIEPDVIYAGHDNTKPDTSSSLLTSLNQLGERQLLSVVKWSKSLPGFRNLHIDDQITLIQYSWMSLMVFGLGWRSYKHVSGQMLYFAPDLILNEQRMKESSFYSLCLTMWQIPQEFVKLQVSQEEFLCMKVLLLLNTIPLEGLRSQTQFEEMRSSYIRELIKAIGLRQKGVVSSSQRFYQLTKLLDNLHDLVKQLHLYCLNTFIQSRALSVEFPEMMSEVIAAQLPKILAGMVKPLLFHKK
Test [11] shares this target. Kind of test: TOX21_PR_BLA_Followup_Antagonist_ratio: Tox21 HEK293 Progesterone Receptor (PR) Antagonism Beta-lactamase Follow-Up Assay, Ratio (AID 2283934).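 Further: PR-UAS-bla HEK293T cells stimulated with 1 nM R5020 agonist for 16 hr.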 Summed up: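 Measured in PR-UAS-bla HEK293T cells co-treated with compound and 1 nM promegestone for 16 hr; beta-lactamase ratio read after 2 h FRET substrate loading, with parallel CellTiter-Glo cytotoxicity.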

A short description of test [12]: TOX21_PR_BLA_Followup_Agonist_viability: Viability Assessment in the Tox21 HEK293 Progesterone Receptor (PR) Agonism Beta-lactamase Follow-Up Assay (AID 2283935).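 Further: signal loss means lower viability so actives are cytotoxic.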 The essentials: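 Viability is read as CellTiter-Glo luminescence, where loss of signal indicates cytotoxicity. The cells are PR-UAS-bla HEK293T given compounds for 16 hr at 37C and 5% CO2, in the same wells used for the bla readout.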

Test [13] is described as follows: TOX21_PR_BLA_Followup_Antagonist_viability: Viability Assessment in the Tox21 HEK293 Progesterone Receptor (PR) Antagonism Beta-lactamase Follow-Up Assay (AID 2283936).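 Further: cells exposed to compound with R5020 agonist for 16 h; hits lower the luminescence signal meaning cytotoxicity.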 Summed up: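 PR-UAS-bla HEK293T cells in medium with 2% charcoal-stripped FBS were treated with compounds plus R5020 for 16 hr at 37C. After the beta-lactamase read, CellTiter-Glo was added to the same wells and luminescence read after 30 min at room temperature.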

Test [14] deals with PGR (gene 5241) (UniProt P06401). Kind of test: TOX21_PR_LUC_Followup_Agonist: Tox21 HEK293 Progesterone Receptor (PR) Agonism Luciferase Follow-Up Assay (AID 2283937; active means hit-call score of the fitted dose curve at least 0.9, where 1 is the maximum; inactive means score below 0.9). Summed up: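 In HEK293 cells stably expressing PR-A with a luciferase reporter, compounds were incubated 16 h at 37C, and induced luminescence was quantified with ONE-Glo, multiplexed with cell viability.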
Test [15] shares this target. The experiment in a line: TOX21_PR_LUC_Followup_Antagonist: Tox21 HEK293 Progesterone Receptor (PR) Antagonism Luciferase Follow-Up Assay (AID 2283938).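 Further: curve fitted upward as signal gain over DMSO baseline despite antagonist label.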 The essentials: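 HEK293-PR-A-luc cells, 3,000/well, preincubated 5 h at 37C before compound addition in DMSO; 16 h compound exposure at 37C. ONE-Glo luciferase luminescence read after 30 min at room temperature, fitted relative to DMSO baseline.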

Test [16] in a line: TOX21_PR_LUC_Followup_Antagonist_viability: Viability Assessment in the Tox21 HEK293 Progesterone Receptor (PR) Antagonism Luciferase Follow-Up Assay (AID 2283940). The essentials: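 Loss of CellTiter-Glo ATP signal indicates cytotoxicity in HEK293-PR-A-luc cells grown in 10% charcoal-stripped FBS medium, seeded 3,000 per well and incubated 16 h with compound at 37C.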
Test [17] can be described thus: TOX21_PR_LUC_Followup_Agonist_viability: Viability Assessment in the Tox21 HEK293 Progesterone Receptor (PR) Agonism Luciferase Follow-Up Assay (AID 2283941).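 Further: loss of signal means cytotoxicity so actives lower viability.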 Summed up: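 Seeding: HEK293-PR-A-luc, 3,000 cells/well, 5 h at 37C. Treatment: compound in DMSO, 16 h, 37C. Read: CellTiter-Glo ATP luminescence, signal loss taken as lower viability.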
The target of test [18] is human Androgen Receptor (AR), AR (gene 367) (UniProt P10275). The experiment in a line: ATG_hAR_XSP1: Attagene TRANS-FACTORIAL Multi-Species (XSP1) HepG2 Assay for human Androgen Receptor (AR) (AID 2283785).
Chain of human Androgen Receptor (AR), AR (gene 367) (P10275 whole entry, looked up): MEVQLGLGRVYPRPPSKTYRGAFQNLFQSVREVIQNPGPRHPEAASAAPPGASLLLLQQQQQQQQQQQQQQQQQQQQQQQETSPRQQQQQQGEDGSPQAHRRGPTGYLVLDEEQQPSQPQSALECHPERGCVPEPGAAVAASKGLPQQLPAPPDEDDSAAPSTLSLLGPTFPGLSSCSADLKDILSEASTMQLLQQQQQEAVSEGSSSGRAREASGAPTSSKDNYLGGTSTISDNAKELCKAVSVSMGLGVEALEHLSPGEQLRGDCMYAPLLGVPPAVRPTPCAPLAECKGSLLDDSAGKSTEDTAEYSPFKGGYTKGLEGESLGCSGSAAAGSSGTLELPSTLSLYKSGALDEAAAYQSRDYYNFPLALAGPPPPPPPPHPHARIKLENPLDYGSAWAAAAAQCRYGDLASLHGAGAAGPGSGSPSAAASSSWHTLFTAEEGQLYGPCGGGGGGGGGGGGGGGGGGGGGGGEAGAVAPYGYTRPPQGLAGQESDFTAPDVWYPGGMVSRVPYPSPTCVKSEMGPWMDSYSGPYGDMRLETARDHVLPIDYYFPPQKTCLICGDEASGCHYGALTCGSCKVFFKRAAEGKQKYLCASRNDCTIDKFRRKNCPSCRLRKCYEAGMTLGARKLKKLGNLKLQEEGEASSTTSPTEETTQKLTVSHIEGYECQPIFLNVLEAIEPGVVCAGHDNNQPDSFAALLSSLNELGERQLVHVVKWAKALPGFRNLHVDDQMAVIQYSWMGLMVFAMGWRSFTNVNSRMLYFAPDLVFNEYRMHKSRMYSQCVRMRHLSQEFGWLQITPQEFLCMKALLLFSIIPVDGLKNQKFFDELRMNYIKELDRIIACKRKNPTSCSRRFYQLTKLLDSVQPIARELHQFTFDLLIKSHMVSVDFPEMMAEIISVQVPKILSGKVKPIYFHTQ
The nature of test [19]: ACEA_ER_AUC_viability: ACEA Biosciences xCELLigence Real-Time Cell Analysis on Estrogen Receptor Agonism for Viability (AID 2283782).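 Further: hit means loss of impedance signal meaning reduced cell growth or viability.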 The essentials: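 Continuous-exposure impedance cell analysis uses T-47D cells in charcoal-stripped serum, eight 1:4 dilutions topping at 100 uM final, biological duplicate. Area under the growth curve at 80 h is fitted against DMSO baseline.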

Chain of Cellular tumor antigen p53 (Homo sapiens) (P04637 whole entry, looked up): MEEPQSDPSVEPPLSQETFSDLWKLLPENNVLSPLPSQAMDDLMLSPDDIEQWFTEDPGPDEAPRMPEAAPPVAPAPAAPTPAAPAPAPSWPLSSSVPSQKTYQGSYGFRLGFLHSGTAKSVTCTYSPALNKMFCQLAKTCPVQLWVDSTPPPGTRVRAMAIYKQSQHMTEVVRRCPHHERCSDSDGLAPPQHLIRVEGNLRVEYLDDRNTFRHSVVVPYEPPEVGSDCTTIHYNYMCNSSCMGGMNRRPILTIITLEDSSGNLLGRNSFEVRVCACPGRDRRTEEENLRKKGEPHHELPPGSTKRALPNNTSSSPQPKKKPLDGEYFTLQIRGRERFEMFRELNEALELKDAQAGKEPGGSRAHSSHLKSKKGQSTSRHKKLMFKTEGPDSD
Chain of Luciferin 4-monooxygenase (Photinus pyralis) (P08659 whole entry, looked up): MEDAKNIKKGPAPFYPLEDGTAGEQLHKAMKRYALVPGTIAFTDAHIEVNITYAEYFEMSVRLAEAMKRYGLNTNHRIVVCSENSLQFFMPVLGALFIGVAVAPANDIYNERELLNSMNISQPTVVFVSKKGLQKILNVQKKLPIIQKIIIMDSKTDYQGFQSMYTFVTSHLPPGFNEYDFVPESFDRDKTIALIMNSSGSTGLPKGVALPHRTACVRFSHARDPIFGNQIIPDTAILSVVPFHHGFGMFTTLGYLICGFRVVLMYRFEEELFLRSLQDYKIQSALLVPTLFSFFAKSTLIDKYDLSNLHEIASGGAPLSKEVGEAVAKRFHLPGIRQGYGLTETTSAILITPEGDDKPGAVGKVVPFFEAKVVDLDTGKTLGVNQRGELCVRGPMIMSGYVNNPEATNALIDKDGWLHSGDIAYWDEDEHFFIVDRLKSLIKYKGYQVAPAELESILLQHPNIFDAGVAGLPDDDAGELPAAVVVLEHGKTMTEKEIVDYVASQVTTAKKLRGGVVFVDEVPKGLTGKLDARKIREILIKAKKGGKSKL

By AC50 is commonly meant the concentration giving half of the maximal activity seen. For the compound `Cc1ccc2cc3c(ccc4ccccc43)c3c2c1CC3`, the outcome in test [1], in test [2], in test [4] and in test [5] was inactive. The AC50 in test [3] is 263 nM (active).

Turning to `Oc1ccc2cc(SSc3ccc4cc(O)ccc4c3)ccc2c1`, the call in test [6] was inactive.

Consider `CCN(CC)CCc1c[nH]c2ccccc12`, for which the outcome in test [7] was inactive.

Take `N#Cc1ccc(C2CCCc3cncn32)cc1` (centres undefined): in [6], the outcome was inactive.

`NC(=O)OCCCc1ccccc1`: the result in test [8], in test [9] and in test [7] was inactive.

Consider `Nc1ccc(Cl)cc1C(=O)c1ccccc1F`, for which the result (in the test with PGR (gene 5241) [10]; in [12]; in test [13]; with PGR (gene 5241) [14]; with PGR (gene 5241) [15]; in test [16]) was inactive. For the same compound, the result in [17] was inactive. Also, the AC50 with PGR (gene 5241) [11] was 17300 nM (active).

With `N#CCCl`, the outcome in test [8], in test [9] and in [7] was inactive.

With `CCCCCCCCCCCCc1ccc(O)cc1`, the call in [6] was inactive.

`CCCCC(CC)COC(=O)c1ccc(O)cc1` (centres undefined): in test [6], the compound was classed as inactive.

`NC(=O)c1cc([N+](=O)[O-])cc([N+](=O)[O-])c1`: the result in [9] was inactive.

With `CC1(C)C(C=C(Cl)Cl)C1C(=O)OCc1cccc(Oc2ccccc2)c1` (centres undefined), the call in [18] was inactive.

Take `C[C@]12CC[C@H]3[C@@H](CCC4=CC(=O)CC[C@@H]43)[C@@H]1CC[C@@H]2OC(=O)CCC1CCCCC1`: the results for the AC50 with PGR (gene 5241) [10] and in the test with PGR (gene 5241) [14] were 2390 nM (active) and 73.1 nM (active), respectively. The outcome (with PGR (gene 5241) [11]; in [12]; in test [13]; with PGR (gene 5241) [15]; in test [16]; in test [17]) was inactive.

For the compound `CC(C)=CC1C(C(=O)OC(C#N)c2cccc(Oc3ccccc3)c2)C1(C)C` (centres undefined), the compound was classed as inactive in test [19].

Turning to `CCCN1CCC[C@@H]2Cc3[nH]ncc3C[C@H]21`, the result in test [9] and in test [7] was inactive.

For `CN=C=O`, the result in test [7] was inactive.

As to `C[C@]12CC[C@H]3[C@@H](CCC4=CC(=O)CC[C@@H]43)[C@@H]1CC[C@@H]2OC(=O)CCc1ccco1`, the AC50 with PGR (gene 5241) [10] is 2160 nM (active); with PGR (gene 5241) [14], 27.5 nM (active). For the same compound, the outcome (in the test with PGR (gene 5241) [11]; in test [12]; in test [13]; with PGR (gene 5241) [15]) was inactive.

These data come from PubChem BioAssay (EPA / NIEHS).
